# High-throughput results as filed in PubChem BioAssay.
# PfHsp90 yeast 2 – growth inhibition of yeast expressing Plasmodium Hsp90. AID 504621. S. cerevisiae expressing PfHsp90, BacTiter-Glo ATP, 48 h; yeast lacking PDR1 and PDR3 efflux regulators. 310,000 compounds, 0.32% hits. inhibition, % at 9.4 µM;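 active = every replicate shows inhibition above about 80%, whatever the replicate mean, limit read from the data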;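 also: 0% = DMSO neutral controls and 100% = 20 µM radicicol positive controls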
# TIM10 inh – inhibits growth of TIM10 yeast strain. 330,000 compounds, 1.4% hits. AID 463195. inhibition, % at 10 µM. S. cerevisiae TIM10 strain growth, BacTiter-Glo luminescence, 24 h;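 active = inhibition of 40% or more at the single tested concentration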;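 also: wild-type TIM10 isogenic control strain grown at permissive 25 °C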
# tim23-1 inh – inhibits growth of tim23-1 mutant yeast; S. cerevisiae tim23-1 growth, BacTiter-Glo luminescence, 24 h; inhibition, % at 20 µM; 330,000 compounds, 1.3% hits; AID 463212;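 active = growth inhibition of the mutant yeast at or above 50%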;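 also: temperature-sensitive mutant grown at 25 °C; plate controls were DMSO-treated mutant yeast for no effect and medium wells lacking yeast for full effect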
# Rce1 inhib – blocks yeast Ras-converting enzyme. Q03530. yeast membranes, quenched prenylated peptide cleavage fluorescence. calls only. 290,000 compounds, 0.27% hits. AID 2563;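 active = fall in fluorescence gain of 50% or more versus controls, with final raw signal at or below 3038400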;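 also: plate controls were neutral control wells for no effect and wells lacking membranes for full effect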
# Target sequence (Q03530 whole entry, looked up): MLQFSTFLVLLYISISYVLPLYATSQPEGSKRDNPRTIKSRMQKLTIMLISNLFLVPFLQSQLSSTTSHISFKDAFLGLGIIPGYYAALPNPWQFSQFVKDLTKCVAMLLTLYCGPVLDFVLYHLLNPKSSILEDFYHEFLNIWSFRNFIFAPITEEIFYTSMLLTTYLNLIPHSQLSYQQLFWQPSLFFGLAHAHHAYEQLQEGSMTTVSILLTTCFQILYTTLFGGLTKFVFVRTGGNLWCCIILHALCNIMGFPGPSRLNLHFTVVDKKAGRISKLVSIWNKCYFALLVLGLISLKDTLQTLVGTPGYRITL
# tim10-1 inh – tim10-1 yeast growth inhibition; inhibition, % at 20 µM; 330,000 compounds, 2.2% hits; S. cerevisiae tim10-1 ts strain growth, BacTiter-Glo, 24 h; AID 463190;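 active = inhibition of at least 40%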;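 also: mutant grown at 25 °C; 0% = DMSO wells with yeast and 100% = wells holding no yeast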
# tim10-1 confirm – tim10-1 yeast growth inhibition, confirmed | shares compounds with tim10-1 inh | S. cerevisiae tim10-1 ts strain growth, BacTiter-Glo, 24 h | inhibition, % at 20 µM | 7,400 compounds, 56% hits;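 active = inhibition of yeast growth at or above a set limit in either of two repeat tests at 20 µM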;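 also: tim10-1 mutant grown at permissive 25 °C to find synthetic lethal compounds; 0% = DMSO yeast wells and 100% = medium wells without yeast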
# TIM10 conf – TIM10 yeast growth inhibition, confirmed. shares compounds with TIM10 inh. S. cerevisiae tim10 strain growth, BacTiter-Glo luminescence, 24 h. AID 463215. 4,600 compounds, 63% hits. inhibition, % at 10 µM;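 active = inhibition of yeast growth at or above a set limit in either of two replicates at 10 µM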;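 also: this counterscreen used the strain with wild-type TIM10; 0% = yeast with DMSO and 100% = medium wells lacking yeast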
# tim23-1 confirm – tim23-1 yeast growth inhibition, confirmed. inhibition, % at 20 µM. S. cerevisiae tim23-1 growth, BacTiter-Glo luminescence, 24 h. 4,400 compounds, 83% hits. shares compounds with tim23-1 inh;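 active = inhibition above about 39% in either of two replicate wells at 20 µM, limit read from the data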;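 also: temperature-sensitive tim23-1 mutant grown at 25 °C; 0% = DMSO wells with yeast and 100% = medium wells without yeast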
# The depositor's hits bear a star; i = inactive; x = not tested or not shown. This is a sample that favours compounds with a hit; in the whole collection about 3.7% have one here.
SMILES,PfHsp90 yeast 2,TIM10 inh,tim23-1 inh,Rce1 inhib,tim10-1 inh,tim10-1 confirm,tim23-1 confirm,others
Cc1cccc(C)c1NC(=O)CN(C)C(=O)C1=COCCO1,37,0,-1,x,-8,x,x,
O=C(NCC1CC1)c1ccc2c3n(nc2c1)-c1ccccc1CO3,x,45*,69*,i,42*,42*,69*,TIM10 conf=44*
COc1cccc(/C=C2\SC(=S)N(CCCC(=O)N3CCCC3)C2=O)c1,1,33,58*,i,42*,23,51*,
COc1ccc2c(c1)N(C(=O)CN1C(=O)C3CCCCC3C1=O)C(C)(C)C=C2C (configuration not stated),-6,33,53*,i,51*,46*,52*,
Cc1nc2ccccn2c1C(=O)N/N=C/c1cc(C)n(-c2ccc(Br)cc2)c1C,12,31,60*,i,44*,22,41*,
CC(C)N1C2OC(C3OC4C(O3)N(C(C)C)S(=O)(=O)N4C(C)C)OC2N(C(C)C)S1(=O)=O (configuration not stated),x,89*,55*,i,60*,71*,29,TIM10 conf=88*
O=[N+]([O-])c1ccc(C(O)CN=Cc2ccc(O)cc2O)cc1 (configuration not stated),-13,17,9,i,13,x,x,
COc1cccc(/C=C2\SC(=S)N(CCCC(=O)N3CCCCC3CCO)C2=O)c1 (configuration not stated),-40,19,52*,i,50*,20,55*,
COc1ccc(C2CC(C(F)(F)F)n3nc(C(=O)NCCCn4ccnc4)cc3N2)cc1OC (configuration not stated),22,4,-5,i,9,x,x,
COc1ccc(Nc2cc(=O)n(C3CCCCC3)c(=O)[nH]2)c(OC)c1,-10,-5,-8,i,4,x,x,
O=C(NC(=S)Nc1ccccc1F)C1CCCCC1,x,31,54*,x,40*,21,48*,
Cc1nc2ccc(NC(=O)CSc3ccccc3)cc2s1,-213,-17,14,x,-37,x,x,
COc1cc2c3c(c1OC)-c1cc4c(cc1CC3(C#N)N(C(=O)c1ccccc1)CC2)OCO4 (configuration not stated),-3,x,x,x,x,x,x,
Cc1ccc(CS(=O)(=O)c2ncc(Cl)c(C(=O)Nc3ccc(OC(F)F)cc3)n2)cc1,-13,-46,65*,i,44*,-11,52*,
OC(CNCC1CCCO1)Cn1c2ccccc2c2ccccc21 (configuration not stated),-9,7,3,i,-16,x,x,
COc1ccc(C(=O)/C=C/c2cccs2)c(OC(=O)N2CCOCC2)c1,-7,52*,51*,i,50*,34*,42*,TIM10 conf=40*
Cc1ccc(C(=O)OCC(=O)N(C)c2ccccc2)cc1C,4,33,53*,i,41*,38*,36,
COC(=O)c1ccc(OCC(O)CN2CCN(C(=O)c3ccco3)CC2)c(OC)c1 (configuration not stated),-42,1,-5,i,-6,x,x,
COc1ccc(S(=O)(=O)N2CCC(C(=O)N3CCc4ccccc4C3)CC2)cc1,2,24,33,i,28,x,x,
O=C(NC(=S)Nc1ccc(Br)c(Cl)c1)C1CC1,-26,25,62*,i,43*,22,54*,
Cc1ccccc1-n1nc2c(c1NC(=O)COc1ccc(Cl)cc1)CS(=O)C2 (configuration not stated),22,-5,13,i,3,x,x,
CC(Sc1nnc(-c2cccs2)n1-c1ccccc1)C(=O)NCc1ccc2c(c1)OCO2 (configuration not stated),2,0,10,i,16,x,x,
O=C(c1ccccc1)c1coc2c1C(=O)c1ccccc1C2=O,-13,73*,66*,i,81*,76*,79*,TIM10 conf=69*
O=c1oc(-c2ccco2)nc2c1cnn2-c1ccccc1,0,28,64*,i,48*,35*,67*,
O=C(NC1CCCC1)C(c1ccccn1)N(Cc1ccc(F)cc1)C(=O)c1csnn1 (configuration not stated),-10,15,2,i,-11,x,x,
SMILES,PfHsp90 yeast 2,TIM10 inh,tim23-1 inh,Rce1 inhib,tim10-1 inh,tim10-1 confirm,tim23-1 confirm,others
Cc1[nH]c2c(C)cccc2c1CCNC(=O)c1ccc2c(c1[N+](=O)[O-])C(=O)c1ccccc1C2=O,-11,40,39,i,27,x,x,
Cc1nc2ccccc2n1/N=C/c1ccc([N+](=O)[O-])s1,-84,62*,55*,i,76*,30,63*,TIM10 conf=-8
CC1CCCCN1S(=O)(=O)c1ccc(NC(=O)c2cccs2)cc1 (configuration not stated),-6,51*,54*,i,54*,48*,71*,TIM10 conf=52*
O=C(OCC(=O)C12CC3CC(CC(C3)C1)C2)c1ccc(O)cc1O,101*,27,76*,i,53*,15,62*,
O=C(O)c1cccc(C(=O)c2cccc(C(=O)O)c2)c1,24,4,-10,i,-5,x,x,
Cc1occc1-c1nnc(-c2cc([N+](=O)[O-])cc([N+](=O)[O-])c2)o1,106*,56*,83*,i,73*,69*,69*,TIM10 conf=52*
Cc1ccc(Cl)cc1NC(=O)Cn1c(C)csc1=O,-2,-1,9,x,4,x,x,
O=C(Nc1ccc(OC(F)F)c(Cl)c1)c1cccc(OC(F)F)c1,6,63*,71*,i,71*,63*,76*,TIM10 conf=59*
CCCCCN(C(=O)CCC(=O)OCc1ccc(C(C)C)cc1)c1c(N)n(CCCC)c(=O)[nH]c1=O,2,5,-6,i,6,x,x,
CCO[C@@H]1OC(C(=O)NCc2ccccc2)=C[C@H](c2cn(C(C)=O)c3ccccc23)[C@H]1CCCO,9,14,15,i,13,x,x,
CC(=O)Nc1nc2c(F)cccc2s1,10,3,4,i,4,x,x,
c1ccc(-c2ccc(-c3nc(-c4ccccn4)no3)cc2)cc1,27,29,54*,i,46*,49*,74*,
N/C(=N\OC(=O)c1ccc2ccccc2c1)c1ccncc1,-73,38,51*,i,65*,55*,55*,
Cc1ccccc1C(=O)NC(=S)N(CCO)Cc1ccccc1,18,-6,12,i,4,x,x,
Cc1cc(C(=O)NNS(=O)(=O)c2cc(C(=O)O)ccc2Cl)c(C)n1-c1ccccc1,x,6,13,x,11,x,x,
CCCC(C)C(=O)Nc1nc(C)c(-c2csc(Nc3ccccc3OC)n2)s1 (configuration not stated),-42,15,27,i,31,x,x,
Cc1cc(N2CCN(c3nc(-c4ccccc4)cs3)CC2)c2ccccc2n1,24,15,63*,i,51*,42*,52*,
O=c1c2ccccc2oc2ccc(-c3ccc4[nH]ccc4c3)cc12,0,41*,62*,i,42*,39*,74*,TIM10 conf=66*
CCOc1cc(/C=C2\C(=O)N(c3cccc(C(F)(F)F)c3)C(=O)c3ccccc32)ccc1O,3,30,65*,i,42*,34*,47*,
Cc1ccc2c(c1)c1c(n2CC(O)CN2CCCCCC2)CCCC1 (configuration not stated),-10,-5,-19,i,8,x,x,
CN(C)C(=O)c1ccc2c(c1[N+](=O)[O-])C(=O)c1ccccc1C2=O,-31,69*,61*,i,71*,61*,58*,TIM10 conf=63*
